This is one part of a sample in which hits are shown more often than they occur.
PNC assembly inh = perinucleolar compartment assembly inhibition. PC3M PTB-GFP, PNC prevalence imaging, 16 h; hits give low values. activity change (PNC), negative = inhibition, % at 10 µM. 140,000 tested, 3.1% active;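 active means readout at or below -70, meaning at least 70% loss of cells showing the perinucleolar compartment, a nuclear body marking cancer cells; inconclusive means readout between -30 and a set limit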;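 further: plate controls were DMSO wells for no effect and camptothecin positive control wells for full effect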
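Compounds are pinned in duplicate onto adhered PC3M cells stably expressing GFP-tagged PTB and incubated 16 h at 37 C. Cells are then fixed, nuclei stained with Hoechst, and PNC-positive cells counted.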
HTT ATP protect = cytoprotection in Huntington HTT-Q103 PC12 cell model. PC12 HTT-Q103 induced, cytoprotection, ATP luminescence, 40 h. Potency, µM (top dose mostly 56.4 µM), for the others: cytoprotection (ATP increase), hits mostly activators. 230,000 tested, 0.14% active. AID 1471; further: potency means the concentration at half of the fitted maximal effect; % of control where 0% means no effect; nearly all actives have a fitted effect of over 45% in size
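ATP quantification (ATPlite) reports survival of PC12 cells in which tebufenozide, 100 nM final, switches on Htt exon 1 with 103 glutamines linked to GFP; compounds are titrated.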
HTT aggregate = reduces HttQ103-GFP aggregates in PC12 cells | 220,000 tested, 1.1% active | Potency, µM (highest dose often 46.1 µM), for the others: at the top dose activity change, negative = inhibition, hits mostly inhibitors | PC12 HttQ103-GFP aggregates, Acumen cytometry, 40 h; further: potency means the concentration at half of the fitted maximal effect; on the % scale 0 is the no-effect control and ±100 the full control effect; nearly all actives have a fitted effect of over 60% in size
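Read-out: GFP aggregate count by laser scanning cytometer (488 nm excitation, 500-530 nm emission, 1–25 µm objects >6 SD above background). Cells: PC12, inducible HTTex1-Q103-GFP, 100 nM tebufenozide; compounds titrated.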
Starred values were filed as active, the others as inactive; ? = inconclusive; . = no result given; [ ] = another dose, or the depositor's remark. Unless noted, the call rests on the fitted dose curve; in most records, active means well fitted curve in the direction sought with a large enough effect; inconclusive means small, poorly fitted or top-dose-only effect, or another doubt; inactive means no such curve, though single readings can be large; an effect the other way counts as inactive or inconclusive.

SMILES | PNC assembly inh | HTT ATP protect | HTT aggregate
O=C(CSc1c(Cl)cccc1Cl)N1CCC(c2nc3ccccc3s2)CC1 | 70 | -53% | 11µM*
CCNC(=O)c1sc(=S)n(-c2ccc(C)cc2)c1N | 15 | -5% | -14%
CN1C(=O)CC(N2CCC(C(N)=O)CC2)C1=O (centres undefined) | -22 | 3%[1.9 µM] | 11%
COC(=O)c1[nH]c2ccc(F)cc2c1NC(=O)CCN1CC(C)OC(C)C1 (centres undefined) | -89* | 10% | 6%
CCCOC(=S)N/C(=N\S(=O)(=O)c1ccccc1)c1ccccc1 | -22 | 8%[10 µM] | ?
CCNC(=S)N1CCc2ccccc2C1 | . | 15%[10 µM] | 22%[9.22 µM]
CC(C)c1ccc(NC(=O)NC2CC3CCC(C2)N3Cc2cccs2)cc1 (centres undefined) | . | -17% | -10%
Cc1nn(-c2ccc(F)cc2)c(C)c1CN1CCN(CCC(C)C)C(CCO)C1 (centres undefined) | . | 5% | 1%
Cc1cc(C)nc(SCSc2nc(C)cc(C)n2)n1 | 7 | 16% | 19%
COC(=O)NC1(C(F)(F)F)C(=O)NC(C)=C1C(=O)OC (centres undefined) | -107* | 7% | 19%
Cc1ccc(OCc2nnc(NC(=O)c3ccco3)s2)c(C)c1 | -107* | ? | 14%
Cn1c(NCc2ccccc2O)nc2ccccc21 | -14 | -13% | -4%
N=c1c2c(n(Cc3cccc(Cl)c3)c3c1CCC3)CCCC2 | 95 | -43%[10 µM] | 10µM*
Cc1cccc2cc(CN(Cc3ccco3)C(c3nnnn3CCc3ccccc3)C(C)C)c(=O)[nH]c12 (centres undefined) | -99* | -17%[10 µM] | 1%[9.22 µM]
CC1CCCCN1C(=O)CSc1nnc(-c2ccc(Cl)s2)o1 (centres undefined) | ? | -17% | -27%
C=CCOCC(O)CS(=O)(=O)Cc1ccc(Cl)cc1 (centres undefined) | 53 | -21% | 1%
O=C(Nc1ccc(-c2noc(CCc3ccccc3)n2)cc1)c1ccco1 | -89* | -39%[10 µM] | -34%
COc1ccc(NC(=O)c2scc(S(=O)(=O)C(C)C)c2N)cc1 | . | -11%[10 µM] | -21%[9.22 µM]
CCCCc1c(C)nc2ccc(Br)cc2c1SCCC#N | ? | -16%[10 µM] | ?
O=C(c1ccccc1)N1CCC(c2nc(-c3ccc(S(=O)(=O)NCC4CCCO4)cc3)no2)CC1 (centres undefined) | ? | -5% | 6.3µM*
O=C(Nc1ccc2oc(=O)ccc2c1)c1cc2ccccc2o1 | -119* | -41%[10 µM] | 3%
CCCOc1ccc2c3c(c(=O)oc2c1OCCC)CCCC3 | -111* | -40% | -20%
Cc1nc2c(C(=O)N3CCCCC3)cnn2c(C)c1Cc1ccccc1F | 3 | -36% | -30%
O=C(Nc1ccc(S(=O)(=O)NC2CCCCC2)cc1)c1ccc(Br)o1 | ? | -9%[0.074 µM] | -31%
O=C(NC(Cc1ccccc1)C(=O)Oc1ccc2c(C(F)(F)F)cc(=O)oc2c1)OCc1ccccc1 (centres undefined) | -3 | 6%[10 µM] | ?
SMILES | PNC assembly inh | HTT ATP protect | HTT aggregate
COC(=O)C(NC(=O)c1ccco1)(Nc1cc(C)ccn1)C(F)(F)F (centres undefined) | -100* | -1%[10 µM] | 21%
CCn1c2ccccc2c2cc(N=C3SC(CC(=O)Nc4ccccc4OC)C(=O)N3CCOC)ccc21 (centres undefined) | -98* | 23%[10 µM] | 33%
c1ccc(CCc2nc(-c3cccnc3)no2)cc1 | -18 | 5% | -13%
Cc1ccc(S(=O)(=O)N2CCN(C(=O)CC(C)C)CC2)cc1 | . | 2%[10 µM] | 28%[9.22 µM]
Cc1cc(C=C2C(=O)c3ccccc3C2=O)c(C)n1-c1ccc(Cl)cc1 | 20 | 10%[10 µM] | 9%
CN(c1ccc(OCC(=O)OCC(=O)Nc2ccc(Br)cc2)cc1)S(=O)(=O)c1cccs1 | 66 | ? | 3%
C=C1c2ccccc2O[C@H](C(=O)OCC)[C@@H]1C1CCCCC1 (tested in a mixture with another compound) | . | -37% | .
Cc1ccnc(NC(=S)NC(=O)c2ccco2)c1 | 40 | -35% | 3%
O=C(N/N=C\c1ccc(Sc2ccccn2)o1)c1cccc(Br)c1 | 22 | -17% | -7%
CCC(=O)Nc1cc(C(=O)OCC(=O)c2ccccc2Cl)ccc1C | -22 | -20% | -4%
N/C(CN1CCCC1=O)=N\O | 29 | -7%[10 µM] | -7%
CC1=CC(C)(C)Nc2ccc(OC(=O)CN3C(=O)CCC3=O)cc21 | ? | -89% | 6.3µM*
O=C(CNC(=O)c1ccco1)OCc1ccc(C(=O)c2ccccc2)cc1 | . | 12%[10 µM] | -1%
COc1ccc(CNC(=O)CCCNS(=O)(=O)c2cccc3nonc23)cc1 | -18 | 3.5µM* | 3.2µM*
COC(C(=O)NC1CC1)c1ccccc1 (centres undefined) | -114* | . | -1%
CC(C)CCCCCCc1ccc(O)cc1 | . | -20% | -16%
Cc1cccc(N=Nc2c(C)[nH]n(C(N)=S)c2=O)c1C | . | -27% | -8%
COc1ccc(C(=O)C(C)N(C(=O)c2ccc(Cl)cc2Cl)N2C(=O)C3C4C=CC(C4)C3C2=O)cc1 (centres undefined) | 4 | -24% | 7%
CCOC(=O)N1CCN(c2c(NC3CCN(Cc4ccccc4)CC3)c(=O)c2=O)CC1 | -10 | 1% | 0%
COc1ccc(/C=N/N2CCOCC2)cc1Cn1nc(C)c([N+](=O)[O-])c1C | . | 4%[10 µM] | -4%[9.22 µM]
C=CCNc1ncnc2c1[nH]c1ccc(Cl)cc12 | 17 | -48% | ?
Nc1nnc(SCc2ccc3c(c2)OCO3)s1 | -3 | -19%[0.074 µM] | -6%

Assay outcomes deposited in PubChem BioAssay by National Center for Advancing Translational Sciences (NCATS).
